Measurements from ChEMBL document CHEMBL1201862, “PubChem BioAssay data set” (2004).
In all, about 400,000 compounds went through this assay and about 2,100 (0.53%) were called active. Another 14% or so got no clear call; they are omitted. The rule behind the calls is not given here. The list comes from a sample in which actives are over-represented; it also holds similar structures and randomly drawn compounds.

Molecular target: Ataxin-2 (Homo sapiens) (UniProt Q99700)
Assay: qHTS for Inhibitors of ATXN expression.
Format: functional

Ataxin-2 (Homo sapiens), sequence (Q99700 whole entry): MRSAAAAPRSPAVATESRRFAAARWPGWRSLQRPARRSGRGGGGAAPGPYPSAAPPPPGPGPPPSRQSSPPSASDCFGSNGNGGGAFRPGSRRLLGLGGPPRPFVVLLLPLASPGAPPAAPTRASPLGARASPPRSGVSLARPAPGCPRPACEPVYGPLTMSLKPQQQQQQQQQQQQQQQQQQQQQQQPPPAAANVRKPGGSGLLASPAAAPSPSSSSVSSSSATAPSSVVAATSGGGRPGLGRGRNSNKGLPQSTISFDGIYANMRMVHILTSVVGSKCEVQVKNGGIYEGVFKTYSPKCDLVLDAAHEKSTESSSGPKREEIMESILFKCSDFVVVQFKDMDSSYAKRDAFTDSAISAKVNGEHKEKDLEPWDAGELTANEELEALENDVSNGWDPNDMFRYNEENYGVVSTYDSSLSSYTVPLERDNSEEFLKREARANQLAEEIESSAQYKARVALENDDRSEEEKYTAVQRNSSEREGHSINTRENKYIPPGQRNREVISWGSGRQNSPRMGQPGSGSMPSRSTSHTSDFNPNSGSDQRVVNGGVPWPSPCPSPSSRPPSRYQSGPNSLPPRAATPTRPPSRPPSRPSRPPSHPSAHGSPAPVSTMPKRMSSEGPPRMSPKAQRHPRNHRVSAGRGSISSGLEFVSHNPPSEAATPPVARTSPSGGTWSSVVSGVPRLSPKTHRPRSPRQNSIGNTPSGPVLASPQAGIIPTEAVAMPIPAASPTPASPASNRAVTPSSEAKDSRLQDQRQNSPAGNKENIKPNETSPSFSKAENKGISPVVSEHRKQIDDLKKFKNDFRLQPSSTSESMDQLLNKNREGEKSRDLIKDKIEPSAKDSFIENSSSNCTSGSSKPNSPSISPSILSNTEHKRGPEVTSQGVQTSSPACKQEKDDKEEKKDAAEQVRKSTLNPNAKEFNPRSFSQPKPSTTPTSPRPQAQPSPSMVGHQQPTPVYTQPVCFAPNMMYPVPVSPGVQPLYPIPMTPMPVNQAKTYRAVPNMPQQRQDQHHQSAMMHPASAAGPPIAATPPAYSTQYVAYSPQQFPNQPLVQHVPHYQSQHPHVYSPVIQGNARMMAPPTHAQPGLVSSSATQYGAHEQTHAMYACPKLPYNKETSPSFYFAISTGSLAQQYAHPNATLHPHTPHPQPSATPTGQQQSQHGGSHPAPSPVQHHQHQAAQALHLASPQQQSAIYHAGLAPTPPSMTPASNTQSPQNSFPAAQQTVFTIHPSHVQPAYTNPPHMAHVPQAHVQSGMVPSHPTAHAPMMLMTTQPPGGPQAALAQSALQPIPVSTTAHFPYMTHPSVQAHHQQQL

SMILES | Potency
CCc1nc2sc(C(C)=O)c(N)c2c2c1CCCC2 | inactive
CCCn1nc(NC(=O)CC(C)C)c2cc3cccc(C)c3nc21 | inactive
C=C(C(=O)c1ccccc1)C(C)CC(=O)c1ccccc1 (stereo not drawn) | 15.8 µM (active)
NC(=O)NN=C1CCN2CCCc3cccc1c32 | inactive
O=c1c(Cl)c(Cl)cnn1Cc1nnc(-c2ccccc2Br)o1 | 39.8 µM (active)
O=c1cc(CN2CCOCC2)c2cc(Cl)c(O)cc2o1 | inactive
CCCCNc1c(-c2ccc(SC3CCCCC3)cc2)nc2cnccn12 | inactive
O=C1C=C(Nc2cccnc2)c2ccccc2C1=O | 39.8 µM (active)
c1cc2c3c(cccc3c1)NC1(CCC3(CC1)Nc1cccc4cccc(c14)N3)N2 | 35.5 µM (active)
CCOC(=O)N1CCN(CC(O)COc2cc(C)cc(C)c2)CC1 (stereo not drawn) | inactive
Cn1nnnc1SCc1cccc2ccccc12 | inactive
OC(COC(c1ccc(Cl)cc1)c1ccc(Cl)cc1)CN1CCc2ccccc2C1 (stereo not drawn) | 25.1 µM (active)
CC(C)c1ccccc1OCCCN1CCCC1 | inactive
CCC(C(=O)Nc1cc(OC)cc(OC)c1)n1nc(-c2ccc(C)c(C)c2)ccc1=O (stereo not drawn) | 25.1 µM (active)
COc1cc(/C=C/C(=O)OCC(=O)Nc2ccc(Cl)cn2)ccc1O | inactive
CC[C@H]1C(c2ccc(F)cc2)=NN(c2ccccc2)[C@@H]1CO | inactive
CCN1CCN(CC(=O)Nc2nc3ccc(C)cc3s2)CC1 | inactive
CN(C)c1ccc(/C=C2\CCCc3c2nc2ccccc2c3C(=O)O)cc1 | inactive
COc1ccc(/C=C/c2nc(C#N)c(N3CCCCC3)o2)cc1OC | inactive
Cc1ccsc1CN(C)CC(=O)NCC(=O)Nc1ccc(F)cc1 | inactive
COc1ccc(CCN(C(=O)/C=C/C(=O)O)C2CC(=O)N(c3ccccc3)C2=O)cc1 (stereo not drawn) | inactive
CNC(=O)c1ccc(-c2sc3nc(N4CCOCC4)c4c(c3c2N)CCCC4)o1 | inactive

SMILES | Potency
CCOc1ccc(CCN2C(=O)C(=O)N([C@@H](CC(C)C)CN3CCC[C@@H]3CN3C(=O)C(=O)NC[C@@H]3CC(C)C)C[C@@H]2Cc2ccccc2)cc1 | 12.6 µM (active)
CCn1c(COc2cccc(C)c2)nnc1SCC(=O)NC1CCCC1 | inactive
CCCc1cc(CNC(=O)C2CCC(=O)N(CCc3cccc(F)c3)C2)on1 (stereo not drawn) | 35.5 µM (active)
Cc1nc2nc(-c3ccc(Cl)cc3)cn2nc1C | inactive
CCC(=O)Oc1ccc2c(c1)O/C(=C\c1ccco1)C2=O | inactive
CCc1cc(S)n2c(nc3ccccc32)c1C#N | inactive
CCN(CC(O)CON=C1c2ccccc2-c2ccccc21)S(=O)(=O)c1ccc(Cl)cc1 (stereo not drawn) | 17.8 µM (active)
O=c1oc2ccc3ccccc3c2cc1-c1nc2ccccc2o1 | inactive
COc1cccc(C(=O)Nc2nnc(-c3ccc(Cl)cc3)o2)c1 | 35.5 µM (active)
COc1ccc(CNC[C@@H](CCCCN(C)Cc2ccc(OC)cc2)N2C[C@H](c3ccccc3)N(CCc3ccc(Cl)c(Cl)c3)C(=O)C2=O)cc1 | 25.1 µM (active)
Cc1ccc(C(=O)NNC(=O)COC(=O)COc2ccccc2C#N)cc1 | inactive
OCCN(CCO)c1nc(N2CCCCC2)c2nc(N(CCO)CCO)nc(N3CCCCC3)c2n1 | inactive
COC(=O)Cc1cc(=O)oc2c(C)c(O)ccc12 | inactive
CCn1c(NCc2ccc(OC)cc2)nc2ccccc21 | inactive
Cc1cc(/C=C(\C#N)C(=O)NC2CCCCCC2)c(C)n1C | inactive
O=C(c1ccc(F)cc1)C1CCN(C(=O)c2ccccc2F)CC1 | inactive
COC(=O)[C@]12CCCCC=C1N(CCC1=CCCCC1)C(=O)[C@H](CC(=O)N1CCN(C(=O)c3ccco3)CC1)C2 | 22.4 µM (active)
O=C(NCc1ccccc1Cl)C1CCN(S(=O)(=O)c2ccc(-n3cnnn3)cc2)CC1 | inactive
Oc1ccc(N=Nc2n[nH]c(-c3ccc(Cl)cc3)n2)cc1 | 35.5 µM (active)
COc1cc(/C=C2\SC(=S)N(C(C(=O)O)c3ccccc3)C2=O)ccc1O (stereo not drawn) | 17.8 µM (active)
CCOc1cc(CNCCO)cc(Br)c1OCc1ccc(Cl)cc1Cl | 39.8 µM (active)
Cc1cc(O)cc2c1C(=O)/C(=C/c1ccco1)O2 | inactive

SMILES | Potency
CC(C)(C)C1CCC(CN2C(Nc3ccccc3)=NC[C@@H]2Cc2ccccc2)CC1 (stereo partly drawn) | 25.1 µM (active)
CC(C)=CCC[C@H](C)C[C@@H]1Cc2nc(S)nc(O)c2[C@@H](c2ccc(F)cc2)O1 | 28.2 µM (active)
COc1ccc(OC)c(C(=O)/C=C/c2cccnc2)c1 | 39.8 µM (active)
CC(=O)Nc1sc(/C(C#N)=C/c2ccc(Cl)c(Cl)c2)nc1-c1ccc(C)cc1 | inactive
Cc1ccc(/C=C(\NC(=O)c2ccc(C)cc2)c2n[nH]c(S)n2)cc1 | 25.1 µM (active)
CCCCN(C)Cc1cc(=O)oc2cc3c(cc12)CCCC3 | inactive
Cc1ccc(NC2=C(C(=O)Nc3c(C)cc(C)cc3C)C(=N)C(C(=O)Nc3ccc(OC(F)(F)F)cc3)S2)cc1 (stereo not drawn) | 18.9 µM (active)
O=C(Nc1cccc(-c2csc(Nc3ccc(Cl)cc3)n2)c1)c1cc([N+](=O)[O-])cc(C(F)(F)F)c1 | 35.5 µM (active)
COc1ccc(C(=O)c2c(N)sc3c2CCN(C(=O)OC(C)(C)C)C3)cc1 | inactive
O=C(NCCc1cccc(Cl)c1)c1ccc(OC2CCN(Cc3ccccn3)CC2)cc1 | 35.5 µM (active)
CN1CCN(c2ccc([N+](=O)[O-])c(-n3nc(-c4ccccc4)c4ccccc4c3=O)c2)CC1 | 35.5 µM (active)
COc1ccc(C2=NN(C(=O)c3ccccc3)C(c3ccc(OC)c(OC)c3)C2)c(O)c1 (stereo not drawn) | inactive
Cc1ccc(S(=O)(=O)N2CCN(C(S)=NCc3ccc4c(c3)OCO4)CC2)cc1 | inactive
c1cncc(Nc2c3ccccc3nc3ccccc23)c1 | inactive
Cc1csc(NC(=O)c2cc(O)nc3ccc(S(=O)(=O)N4CCOCC4)cc23)n1 | inactive
O=C(c1cccc(Cl)c1)N1CCC(=O)N(C(COCc2cccc(Cl)c2)Cc2ccccc2)CC1 (stereo not drawn) | 35.5 µM (active)
CCOC(=O)c1cc2c(=O)n3ccccc3nc2n(Cc2ccco2)/c1=N\C(=O)c1ccccc1Br | inactive
COC(=O)c1ccc(NCc2cc(O)ccc2O)cc1O | 39.8 µM (active)
OCC1(CC2CCCCO2)CCN(Cc2ccccc2-c2ccco2)CC1 (stereo not drawn) | inactive
CCN1C/C(=C\c2cc(OC)c(OC)c(OC)c2)C2=NN(c3ccccc3)C(c3cc(OC)c(OC)c(OC)c3)C2C1 (stereo not drawn) | inactive
COc1ccc(/C=C/CN2CCN(CC(C)C)C(CCO)C2)cc1 (stereo not drawn) | inactive
COc1ccc(-c2cc(C(F)(F)F)n3ncc(C(=O)N4CCCCC4c4cccnc4)c3n2)cc1 (stereo not drawn) | inactive

SMILES | Potency
Cc1nc(N2N=C3/C(=C/c4ccc(F)cc4)CCCC3C2c2ccc(F)cc2)sc1C(=O)N(C)C (stereo not drawn) | inactive
COc1cccc(NC(=O)Cn2cc(C(=O)C3CCCCC3)c3ccccc32)c1 | 39.8 µM (active)
O=c1cc(CN2CCN(Cc3ccccc3)CC2)c2ccc(O)c(O)c2o1 | inactive
Cc1ccc(C2=CC(c3ccc(C)cc3)n3ncnc3N2)cc1 (stereo not drawn) | inactive
O=C(COc1ccc(Cl)cc1)NNC(=O)CSc1nncs1 | inactive
Cc1sc(N)c(C(=O)c2ccccc2)c1C | inactive
Cc1cccc(C2C=C(c3ccc(C)c(C)c3)Nc3nnnn32)c1 (stereo not drawn) | inactive
CCOC(=O)c1cnc2ccc(C)cc2c1Nc1ccc(N(CC)CC)cc1 | 28.2 µM (active)
O=C(c1ccco1)N1CCN(c2c(O)nc3ccc(Cl)cc3c2-c2ccccc2)CC1 | 28.2 µM (active)
Cc1c(C)c2ccc(O[C@@H]3O[C@H](CO)[C@@H](O)[C@H](O)[C@H]3O)c(C)c2oc1=O | inactive
Nn1cnnc1SCC(=O)N1CCc2ccccc2C1 | inactive
Nc1c(C(=O)NCCN2CCOCC2)c2nc3ccccc3nc2n1CCc1ccccc1 | inactive
C=CC(=O)/N=c1\sc2ccccc2n1-c1ccccc1 | 37.7 µM (active)
CCOc1ccc2c(c1)C(N(CCN1CCOCC1)C(=O)Nc1ccccc1)CC(C)(C)O2 (stereo not drawn) | inactive
CC(=O)c1sc(-c2ccccc2)cc1NS(=O)(=O)c1ccccc1 | inactive
CCN(CC)CCN1C2=C(C(=O)CC(C)(C)C2)C(c2cccc(F)c2)C2=C1CC(C)(C)CC2=O | inactive
COc1cccc(/C=N/NC(=S)Nc2cccc(C(=O)O)c2)c1O | inactive
CC1=C/C(=N\OS(=O)(=O)c2ccccc2)C(C(C)C)=CC1=O | 31.6 µM (active)
COC1=C(c2ccccc2)C(=O)c2ccccc2C1=O | inactive
COCC(C)n1c(SCc2cc(=O)n3cc(C)ccc3n2)nc2ccccc2c1=O (stereo not drawn) | inactive
O=C(COC(=O)c1c2c(nc3ccccc13)/C(=C\c1ccco1)CC2)NC1CCCC1 | inactive
COc1ccccc1-c1cc(C(=O)Nc2cc(C)n(Cc3ccc(Cl)cc3)n2)no1 | 28.2 µM (active)
